From PubChem BioAssay AID1159580 (chemical genetic matrix, 2015)
Hit rate of the full screen: of about 5,500 compounds, about 2,000 (36%) were called active. Inconclusive results (about 18%) are left out. Cut-off read from the data, not from the text of the source: active = normalized growth mostly below about 0.91 (no sharp cut-off); inconclusive = no clear call, values can overlap the other calls; inactive = mostly above about 0.92. The list shows a part of the results.

Assay: chemical genetic growth profiling, strain panel (AID 1159580);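 note: tested at 20 µM; growth read once vehicle control cultures reached saturation at 30 °C; 1 = growth at the plate median or of vehicle wells; lower values mean less growth of the strain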
Conditions: S. cerevisiae deletion strains, growth OD

Measured: normalized growth

Cc1ccc(S(=O)(=O)NC(=O)Nc2ccc(Sc3ccccc3)nc2Sc2ccccc2)cc1
inactive: locus YAR019C, strain CDC15, active compounds read low 0.984 | locus YBL105C, strain PKC1, active compounds read low 0.967 | locus YBR135W, strain CKS1, active compounds read low 0.968 | locus YBR136W, strain MEC1, active compounds read low 0.972 | locus YBR160W, strain CDC28, active compounds read low 0.969 | locus YDL017W, strain CDC7, active compounds read low 0.974 | locus YDL028C, strain MPS1, active compounds read low 0.974 | locus YDL101C, strain DUN1, active compounds read low 0.983 | locus YDL108W, strain KIN28, active compounds read low 0.966 | locus YDL132W, strain cdc53, active compounds read low 0.956 | locus YDL214C, strain PRR2, active compounds read low 0.927 | locus YDR052C, strain DBF4, active compounds read low 0.978 | locus YDR054C, strain cdc34, active compounds read low 0.969 | locus YDR226W, strain ADK1, active compounds read low 0.977 | locus YDR477W, strain SNF1, active compounds read low 0.936 | locus YER123W, strain YCK3, active compounds read low 0.976 | locus YER133W, strain GLC7, active compounds read low 0.961 | locus YFL009W, strain cdc4, active compounds read low 0.957 | locus YFL029C, strain CAK1, active compounds read low 0.979 | locus YFR003C, strain YPI1, active compounds read low 0.969 | locus YFR019W, strain FAB1, active compounds read low 0.993 | locus YFR028C, strain CDC14, active compounds read low 0.974 | locus YGR040W, strain KSS1, active compounds read low 0.942 | locus YGR052W, strain FMP48, active compounds read low 0.982 | locus YGR092W, strain DBF2, active compounds read low 0.913 | locus YHR079C, strain IRE1, active compounds read low 0.948 | locus YHR082C, strain KSP1, active compounds read low 1.03 | locus YHR205W, strain SCH9, active compounds read low 0.946 | locus YIL147C, strain SLN1, active compounds read low 0.977 | locus YJL095W, strain BCK1, active compounds read low 0.933 | locus YJL128C, strain PBS2, active compounds read low 0.967 | locus YJL157C, strain FAR1, active compounds read low 0.97 | locus YJR016C, strain ILV3, active compounds read low 0.98 | locus YJR066W, strain TOR1 (second series), active compounds read low 0.967 | locus YJR066W, strain TOR1, active compounds read low 0.95 | locus YKL048C, strain ELM1, active compounds read low 0.97 | locus YKL067W, strain YNK1, active compounds read low 0.914 | locus YKL101W, strain HSL1, active compounds read low 0.957 | locus YKL193C, strain SDS22, active compounds read low 0.972 | locus YKL203C, strain TOR2, active compounds read low 1.04 | locus YLR113W, strain HOG1, active compounds read low 0.885 | locus YLR133W, strain CKI1, active compounds read low 0.954 | locus YLR403W, strain SFP1, active compounds read low 0.999 | locus YML070W, strain DAK1, active compounds read low 0.972 | locus YMR001C, strain CDC5, active compounds read low 0.971 | locus YMR205C, strain PFK2 (second series), active compounds read low 0.944 | locus YMR277W, strain FCP1, active compounds read low 0.965 | locus YNL006W, strain LST8, active compounds read low 0.968 | locus YNL020C, strain ARK1, active compounds read low 0.949 | locus YNL161W, strain CBK1, active compounds read low 0.973 | locus YNL183C, strain NPR1, active compounds read low 0.969 | locus YNL207W, strain RIO2, active compounds read low 0.966 | locus YNL222W, strain SSU72, active compounds read low 0.948 | locus YNL307C, strain MCK1 (second series), active compounds read low 0.945 | locus YOL078W, strain AVO1, active compounds read low 0.966 | locus YOL136C, strain PFK27, active compounds read low 0.972 | locus YOR061W, strain CKA2, active compounds read low 0.938 | locus YOR119C, strain RIO1, active compounds read low 0.98 | locus YOR231W, strain MKK1, active compounds read low 0.976 | locus YOR329C, strain SCD5, active compounds read low 0.977 | locus YPL031C, strain PHO85, active compounds read low 0.94 | locus YPL153C, strain RAD53, active compounds read low 0.946 | locus YPL204W, strain HRR25, active compounds read low 0.934 | locus YPL209C, strain IPL1, active compounds read low 0.976 | locus YPL256C, strain CLN2, active compounds read low 0.955 | locus YPR025C, strain CCL1, active compounds read low 0.97 | locus YPR106W, strain ISR1, active compounds read low 0.979 | locus YPR111W, strain DBF20, active compounds read low 0.954 | strain NNK1, active compounds read low 0.974 | strain TSCII, active compounds read low 0.963
active: locus YHR030C, strain SLT2, active compounds read low 0.745
